This note sets out measurements from PubChem BioAssay (Tox21).

Inconclusive results are not listed. Activity calls are given as the source filed them. Unless noted, calls come from the whole dose curve; as a rule, active = well fitted curve in the direction sought with a large enough effect in the repeat runs; inconclusive = weak or mixed curves; inactive = no such curve, though single readings can be large; an effect the other way counts as inactive or inconclusive.

Test [1] can be described thus: qHTS assay to identify small molecule antagonists of the androgen receptor (AR) signaling pathway using the MDA cell line in the presence of 0.5 nM R1881 - cell viability counter screen (AID 1259242). Note: nearly all actives have a fitted effect of over 45% in size. Note: potency is the fitted concentration of half-maximal effect. The essentials: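 Steps: plate MDA-kb2 cells, rest 5 hr at 37C without CO2; pin in compounds in DMSO; add R1881 to 0.5 nM final; incubate 16 hr; add CellTiter-Fluor, 30 min; read fluorescence.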
(Quantitative high-throughput screening tests each substance at several concentrations.)

Test [2] has as its target Androgen receptor (Homo sapiens) (UniProt P10275). The experiment in a line: qHTS assay to identify small molecule antagonists of the androgen receptor (AR) signaling pathway using the MDA cell line in the presence of 0.5 nM R1881 (AID 1259243). Note: potency is the fitted concentration of half-maximal effect; nearly all actives have a fitted effect of over 50% in size. The essentials: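 Stably transfected MDA-kb2 cells express luciferase from an MMTV promoter bearing both AR and GR response elements. Compounds plus 0.5 nM R1881 (final) were incubated 16 hr at 37C without CO2, then luminescence measured.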

Test [3] can be described thus: qHTS assay to identify small molecule HDAC inhibitors (AID 1259364). Note: potency is the fitted concentration of half-maximal effect.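 Note: wild-type HCT-116 cells with endogenous class I/II HDAC activity; nearly all actives have a fitted effect of over 45% in size.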 The essentials:
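Cells (HCT-116, wild type) are seeded at 1,500 per well, incubated overnight, treated with compound in DMSO for 2 hr, then developed with HDAC-Glo I/II reagent for 30 min at room temperature.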

Test [4] is described as follows: qHTS assay to identify small molecule HDAC inhibitors - cell viability counter screen (AID 1259365). Note: nearly all actives have a fitted effect of over 50% in size. Note: potency is the fitted concentration of half-maximal effect. The essentials:
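Counter screen in wild-type HCT-116 cells: compounds dissolved in DMSO are pin-transferred onto overnight-plated cells and left 2hr at 37C. ATP-based CellTiter-Glo luminescence then measures viable cells.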

The nature of test [5]: qHTS assay to identify small molecule antagonists of the sonic hedgehog signaling (Shh) pathway - cell viability counter screen (AID 1259367). Note: nearly all actives have a fitted effect of over 55% in size. Note: potency is the fitted concentration of half-maximal effect. The essentials: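 Viability was read by CellTiter-Fluor fluorescence in the same wells, reagent added 23 hr into compound treatment and incubated 1 hr at 37C. The 3T3 Gli1-Luc reporter cells (2,000/well) received conditioned medium after compound and ran 24 hr.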

Test [6] in a line: qHTS assay to identify small molecule agonists of the sonic hedgehog signaling (Shh) pathway (AID 1259368; calls by dose curve;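 note: NIH/3T3-derived 3T3Gli1-Luc cells carrying a stable Gli1-driven firefly luciferase reporter; series mostly up to about 92 µM; nearly all actives have a fitted effect of over 15% in size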). The essentials:
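Cells of a mouse NIH/3T3 clone stably expressing luciferase under the Gli1 transcriptional response element are exposed to test chemicals for 24 hr at 37 C. Pathway activation is detected as a rise in luminescence.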

The nature of test [7]: qHTS assay to identify small molecule antagonists of the sonic hedgehog signaling (Shh) pathway (AID 1259369; calls by dose curve; note: nearly all actives have a fitted effect of over 45% in size; note: potency is the fitted concentration of half-maximal effect). The essentials:
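Cells are plated and held 4hr at 37 C, compounds (DMSO) are pinned in, conditioned medium is added to stimulate the pathway, and after 24hr luciferase reagent is added for 30min before luminescence is read.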

A short description of test [8]: qHTS assay to identify small molecule agonists of the estrogen receptor beta (ER-beta) signaling pathway - cell viability counter screen (AID 1259380). Note: nearly all actives have a fitted effect of over 30% in size. Note: potency is the fitted concentration of half-maximal effect. The essentials:
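Cytotoxicity is measured in parallel with the reporter screen: after 16 hr compound exposure at 37C and a 2 hr LiveBLAzer step, CellTiter-Glo is added to the same ER-beta-UAS-bla HEK293T wells and luminescence read after 30 min.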

In test [9] the target is Androgen receptor (Homo sapiens) (UniProt P10275). The test is described as follows: qHTS assay to identify small molecule agonists of the androgen receptor (AR) signaling pathway in the presence of an antagonist (AID 1259381; calls by dose curve; note: nearly all actives have a fitted effect of over 15% in size). The essentials:
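Agonist-mode confirmation screen: human MDA-kb2 cells stably expressing luciferase under an MMTV promoter bearing AR and GR response elements, co-treated with 3.0uM nilutamide (final). Luminescence measured after 16hr compound incubation.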

A short description of test [10]: qHTS assay to identify small molecule antagonists of the estrogen receptor beta (ER-beta) signaling pathway - cell viability counter screen (AID 1259382). Note: nearly all actives have a fitted effect of over 55% in size. Note: potency is the fitted concentration of half-maximal effect. The essentials:
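Cytotoxicity counter screen multiplexed with the beta-lactamase antagonist assay: GripTite HEK293T ER-beta-bla cells were treated 16 hr with test chemicals in the presence of 1nM 17-beta-estradiol, and viability was measured by CellTiter-Glo.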

Test [11] has as its target Estrogen receptor (Homo sapiens) (UniProt P03372). The test is described as follows: qHTS assay to identify small molecule agonists of the estrogen receptor alpha (ER-alpha) signaling pathway in the presence of an antagonist (AID 1259383; calls by dose curve; note: top concentration of the series differs between compounds; nearly all actives have a fitted effect of over 15% in size). The essentials:
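Agonist-mode confirmation in the presence of the ER antagonist ICI-182,780 at 10.0nM final. Breast-derived VM7Luc4E2 reporter cells were exposed to compounds for 22hr, and ERE-driven luciferase was quantified by luminescence.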

Test [12] can be described thus: qHTS assay to identify small molecule agonists or antagonists of the thyroid stimulating hormone receptor (TSHR) signaling pathway - wild type cell line counter screen (AID 1259384; calls by dose curve). The essentials:
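Counter screen in untransfected Hek293: compounds (15-point titration, triplicate) plus phosphodiesterase inhibitor Ro20-1724 added after 18 h plating; 30 min RT. Intracellular cAMP via competitive d2/cryptate immunoassay, 1 h incubation.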

Test [13] concerns the target Thyrotropin receptor (Homo sapiens) (UniProt P16473). The test is described as follows: qHTS assay to identify small molecule antagonists of the thyroid stimulating hormone receptor (TSHR) signaling pathway (AID 1259385; calls by dose curve; note: nearly all actives have a fitted effect of over 20% in size). The essentials:
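Antagonist mode: compound-treated TSHR-expressing HEK293 cells were stimulated with 1.5 ng/mL TSH (final) in presence of Ro20-1724 for 30 min at RT. HTRF cAMP detection after 1 h; each compound tested at 15 concentrations, triplicate.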

The target in test [14] is Estrogen receptor (Homo sapiens) (UniProt P03372). The test is described as follows: qHTS assay to identify small molecule antagonists of the estrogen receptor alpha (ER-alpha) signaling pathway using the BG1 cell line in the presence of 0.1 nM 17-beta-estradiol (AID 1259244). Note: nearly all actives have a fitted effect of over 50% in size. Note: potency is the fitted concentration of half-maximal effect. The essentials: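 Antagonist mode: compounds in DMSO are pinned onto VM7Luc4E2 reporter cells, 0.1 nM final 17beta-estradiol is added, and after 22 h at 37C luciferase luminescence is measured with ONE-Glo.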
Chain of Estrogen receptor (Homo sapiens) (P03372 whole entry, looked up): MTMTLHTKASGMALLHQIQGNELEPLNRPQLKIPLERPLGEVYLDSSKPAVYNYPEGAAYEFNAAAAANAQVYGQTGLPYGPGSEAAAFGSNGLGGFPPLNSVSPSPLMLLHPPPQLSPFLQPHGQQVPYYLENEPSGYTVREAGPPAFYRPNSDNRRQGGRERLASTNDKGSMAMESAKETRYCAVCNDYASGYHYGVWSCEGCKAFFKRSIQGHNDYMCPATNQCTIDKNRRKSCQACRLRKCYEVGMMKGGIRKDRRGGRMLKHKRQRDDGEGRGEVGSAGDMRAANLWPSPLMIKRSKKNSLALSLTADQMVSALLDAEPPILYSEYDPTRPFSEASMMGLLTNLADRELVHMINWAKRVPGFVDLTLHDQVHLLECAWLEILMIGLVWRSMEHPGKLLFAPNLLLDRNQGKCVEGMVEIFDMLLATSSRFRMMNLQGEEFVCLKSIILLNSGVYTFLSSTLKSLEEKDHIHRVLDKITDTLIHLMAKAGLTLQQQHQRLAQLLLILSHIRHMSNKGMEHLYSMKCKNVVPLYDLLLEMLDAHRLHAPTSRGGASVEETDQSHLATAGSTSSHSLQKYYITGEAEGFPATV

Test [15] is described as follows: qHTS assay to identify small molecule agonists of the sonic hedgehog signaling (Shh) pathway - cell viability counter screen (AID 1259366). Note: nearly all actives have a fitted effect of over 50% in size. Note: potency is the fitted concentration of half-maximal effect. The essentials: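 Cells are plated at 2,000 per well and left 4hr at 37C, 5% CO2 before compound addition. After 23hr of treatment, CellTiter-Fluor reagent is added for 1hr at 37C and fluorescence is measured.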
Test [16] can be described thus: qHTS assay to identify small molecule agonists of the androgen receptor (AR) signaling pathway in the presence of an antagonist - cell viability counter screen (AID 1259379). Note: nearly all actives have a fitted effect of over 25% in size. Note: potency is the fitted concentration of half-maximal effect. The essentials: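 Cytotoxicity is assessed by CellTiter-Fluor in MDA-kb2 cells carrying an MMTV-driven luciferase reporter. Cells receive 3.0uM nilutamide plus compounds at 15 concentrations and incubate 16 hr at 37C without CO2 before fluorescence reading.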

Test [17] concerns the target Estrogen receptor beta (Homo sapiens) (UniProt Q92731). The experiment in a line: qHTS assay to identify small molecule agonists of the estrogen receptor beta (ER-beta) signaling pathway (AID 1259377; active = well fitted activation curve with a large enough effect in the signal ratio in the repeat runs, not every such curve was filed as active; the % refers to the signal ratio). The essentials: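 Agonist mode cell assay in GripTite HEK293T cells expressing an ER-beta fusion that drives beta-lactamase from an Upstream Activator Sequence; 16 hr compound exposure at 37C, then 2 h LiveBLAzer B/G FRET substrate at room temperature, fluorescence read-out.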

For test [18] the target is unchanged. The test is described as follows: qHTS assay to identify small molecule antagonists of the estrogen receptor beta (ER-beta) signaling pathway (AID 1259378; active = well fitted inhibition curve with a large enough effect in the signal ratio in the repeat runs, not every such curve was filed as active; the % refers to the signal ratio). The essentials:
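Antagonist mode: compounds added to beta-lactamase reporter HEK293T ER-beta-UAS cells stimulated with E2 (1nM final), 16 hr at 37C. LiveBLAzer B/G FRET substrate, 2 hours room temperature, fluorescence read-out.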

Chain of Androgen receptor (Homo sapiens) (P10275 whole entry, looked up): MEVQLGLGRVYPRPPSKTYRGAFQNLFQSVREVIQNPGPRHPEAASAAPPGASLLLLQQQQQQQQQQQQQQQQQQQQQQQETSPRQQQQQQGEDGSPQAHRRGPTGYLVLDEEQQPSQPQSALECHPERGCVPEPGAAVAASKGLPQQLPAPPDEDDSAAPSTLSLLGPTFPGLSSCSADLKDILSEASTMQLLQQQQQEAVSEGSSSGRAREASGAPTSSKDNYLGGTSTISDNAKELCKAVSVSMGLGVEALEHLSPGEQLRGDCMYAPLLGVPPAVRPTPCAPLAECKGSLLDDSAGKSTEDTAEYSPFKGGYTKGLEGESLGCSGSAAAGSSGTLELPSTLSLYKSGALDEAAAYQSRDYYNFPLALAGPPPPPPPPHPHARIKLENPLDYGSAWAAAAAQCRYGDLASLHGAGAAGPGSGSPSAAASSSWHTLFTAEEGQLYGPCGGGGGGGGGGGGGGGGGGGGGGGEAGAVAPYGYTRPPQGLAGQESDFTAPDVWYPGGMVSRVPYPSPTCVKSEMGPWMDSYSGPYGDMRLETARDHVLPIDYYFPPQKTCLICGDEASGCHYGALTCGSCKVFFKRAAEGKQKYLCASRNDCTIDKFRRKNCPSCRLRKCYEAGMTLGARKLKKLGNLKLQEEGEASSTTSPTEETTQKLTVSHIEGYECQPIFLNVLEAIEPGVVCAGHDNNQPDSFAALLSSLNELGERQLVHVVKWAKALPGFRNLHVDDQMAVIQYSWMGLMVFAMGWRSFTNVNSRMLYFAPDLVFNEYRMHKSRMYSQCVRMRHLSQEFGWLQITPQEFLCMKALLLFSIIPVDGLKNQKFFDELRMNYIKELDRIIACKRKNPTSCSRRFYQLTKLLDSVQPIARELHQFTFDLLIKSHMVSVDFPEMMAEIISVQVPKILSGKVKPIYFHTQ
Chain of Thyrotropin receptor (Homo sapiens) (P16473 whole entry, looked up): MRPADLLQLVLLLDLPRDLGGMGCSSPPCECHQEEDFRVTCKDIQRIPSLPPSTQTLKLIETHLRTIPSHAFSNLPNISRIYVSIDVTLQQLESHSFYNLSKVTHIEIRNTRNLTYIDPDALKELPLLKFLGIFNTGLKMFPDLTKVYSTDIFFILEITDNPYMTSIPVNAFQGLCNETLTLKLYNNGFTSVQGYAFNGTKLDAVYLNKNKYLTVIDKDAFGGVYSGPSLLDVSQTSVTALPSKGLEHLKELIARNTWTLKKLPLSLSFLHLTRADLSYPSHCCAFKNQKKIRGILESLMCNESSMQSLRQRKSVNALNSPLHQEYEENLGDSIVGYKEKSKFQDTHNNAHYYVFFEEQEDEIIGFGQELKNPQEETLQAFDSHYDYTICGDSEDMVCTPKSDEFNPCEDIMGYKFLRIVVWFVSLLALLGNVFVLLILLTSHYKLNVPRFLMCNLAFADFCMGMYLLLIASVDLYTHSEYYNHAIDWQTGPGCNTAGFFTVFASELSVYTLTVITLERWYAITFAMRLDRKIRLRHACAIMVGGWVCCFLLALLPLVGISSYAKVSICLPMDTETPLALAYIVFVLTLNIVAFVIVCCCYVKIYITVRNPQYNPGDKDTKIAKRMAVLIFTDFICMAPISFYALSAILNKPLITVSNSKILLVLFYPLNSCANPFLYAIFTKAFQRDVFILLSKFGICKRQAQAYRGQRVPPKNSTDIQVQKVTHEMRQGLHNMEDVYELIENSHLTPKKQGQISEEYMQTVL
Chain of Estrogen receptor beta (Homo sapiens) (Q92731 whole entry, looked up, the tested form may be a part): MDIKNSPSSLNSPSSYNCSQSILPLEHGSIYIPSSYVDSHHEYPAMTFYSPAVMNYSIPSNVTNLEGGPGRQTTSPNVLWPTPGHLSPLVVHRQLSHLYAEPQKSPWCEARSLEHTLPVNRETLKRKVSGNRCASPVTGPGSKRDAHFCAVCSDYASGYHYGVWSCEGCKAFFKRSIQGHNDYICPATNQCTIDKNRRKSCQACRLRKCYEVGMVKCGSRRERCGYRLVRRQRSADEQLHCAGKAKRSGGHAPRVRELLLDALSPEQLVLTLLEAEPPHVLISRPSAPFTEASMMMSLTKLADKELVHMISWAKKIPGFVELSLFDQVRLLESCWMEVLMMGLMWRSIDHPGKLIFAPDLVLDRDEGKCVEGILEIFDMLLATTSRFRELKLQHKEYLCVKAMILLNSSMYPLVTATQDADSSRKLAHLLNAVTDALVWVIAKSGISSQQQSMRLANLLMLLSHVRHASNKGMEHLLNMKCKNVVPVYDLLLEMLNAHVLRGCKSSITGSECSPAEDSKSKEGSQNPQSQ

Take `c1ccc2cc3c(cc2c1)-c1cccc2cccc-3c12`: the Potency result in test [1], in test [3], in test [4], in test [5], in test [6] and in test [7] was “inactive” throughout. Further, the Potency result in test [8], in [9], in test [10], in test [11] and in test [13] was “inactive” throughout. The Potency in test [2] was 3.02 µM (active). In addition, the compound was classed as inactive in [12].

As for `Nc1ccc(Cc2ccc(N)c(Cl)c2)cc1Cl`, the Potency result in test [1], in test [3], in test [4], in [6], in test [11] and in [13] was “inactive” each time. Further, the Potency in test [14] is 59.1 µM (active); in test [5], 52.7 µM (active); in test [7], 21 µM (active); in [8] it was 18.7 µM (active); in test [10], 46.9 µM (active). In addition, the result in [12] was inactive.

Take `CCOP(=O)(NC(C)C)Oc1ccc(SC)c(C)c1` (stereo not drawn): the Potency result in [1], in test [3], in test [4], in test [15], in test [6] and in test [16] was “inactive” throughout. The Potency entry in test [9] and in test [10] was “inactive” each time. The Potency in test [2] is 27.3 µM (active). For the same compound, the result in test [12] was inactive.

In the case of `CCCCCCCCCCCCCCCCCCn1cc[n+](C)c1`, the Potency in [1] was 34.2 µM (active); in test [2], 3.83 µM (active); in test [14] it was 15.3 µM (active); in test [15] it was 30.5 µM (active); in test [5], 30.5 µM (active); in test [7], 0.0542 µM (active). Moreover, the Potency in test [16] was 21.6 µM (active); in [8], 30.5 µM (active); in test [10] it was 30.5 µM (active). For the same compound, the Potency entry in test [3], in [4], in test [6], in test [9], in [11] and in test [13] was “inactive” each time. Moreover, the compound was called inactive in [12].

On to `CC(C)CCCCCOC(=O)c1ccccc1C(=O)OCCCCCC(C)C`, for which the Potency result in [1], in test [14], in [3], in test [4], in [15] and in test [5] was “inactive” throughout. Moreover, the Potency entry in test [6], in test [17], in test [18], in test [16], in test [10] and in test [11] was “inactive” in each case. In addition, in test [12], the compound was classed as inactive.

For the compound `O=C/C(Cl)=C(/Cl)C(=O)O`, the Potency result in test [1], in test [14], in [3], in [4], in [6] and in test [17] was “inactive” throughout. Moreover, the Potency entry in test [16], in [10], in [11] and in test [13] was “inactive” each time. Moreover, in test [7], the Potency was 38.6 µM (active). Further, the result in test [12] was inactive.

Turning to `CCN(CC)C(=S)[S-].CCN(CC)C(=S)[S-].[Zn+2]`, the Potency entry in [1], in test [4], in test [6] and in test [11] was “inactive” throughout. For the same compound, the Potency in [14] was 1.08 µM (active); in test [3] it was 34.1 µM (active); in test [15], 1.21 µM (active); in test [5] it was 1.08 µM (active); in test [16], 60.6 µM (active); in test [8], 2.71 µM (active). Further, in test [10], the Potency is 2.15 µM (active). In test [12], the result was inactive.

Consider `CCC[CH2][Sn]([CH2]CCC)([CH2]CCC)[O]C(=O)c1ccccc1`, for which the Potency in test [1] is 1.54 µM (active); in [14], 0.486 µM (active); in [4], 19.3 µM (active); in test [15], 0.686 µM (active); in [5] it was 0.864 µM (active); in test [7], 0.172 µM (active). Besides, the results for the Potency in test [16], in test [8] and in test [10] were 1.72 µM (active), 1.54 µM (active) and 1.93 µM (active), respectively. For the same compound, the Potency entry in test [3], in [6] and in [11] was “inactive” each time.

As to `C[C@@H]1CC[C@@]2(OC1)O[C@H]1[C@@H](O)[C@H]3[C@@H]4CC[C@H]5C[C@@H](O[C@@H]6O[C@H](CO)[C@H](O[C@@H]7O[C@H](CO)[C@@H](O)[C@H](O[C@@H]8OC[C@@H](O)[C@H](O)[C@H]8O)[C@H]7O[C@@H]7O[C@H](CO)[C@@H](O)[C@H](O[C@@H]8O[C@H](CO)[C@@H](O)[C@H](O)[C@H]8O)[C@H]7O)[C@H](O)[C@H]6O)[C@H](O)C[C@]5(C)[C@H]4CC[C@]3(C)[C@H]1[C@@H]2C`, the Potency is 23 µM (active) in [1]; 14.5 µM (active) in test [2]; 57.8 µM (active) in test [14]; 32.5 µM (active) in [15]; 32.5 µM (active) in test [5]; 57.8 µM (active) in test [16]. Further, the Potency in test [8] was 9.16 µM (active); in [10], 10.3 µM (active). Further, the Potency entry in test [3], in [6], in test [9] and in [11] was “inactive” in each case. Further, in [12], the compound was classed as inactive.
